The nature of assay [1]: qHTS profiling for inhibitors of Plasmodium falciparum proliferation (AID 504749). Further: potency means the concentration at half of the fitted maximal effect.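 On activity, negative = inhibition: 0% = DMSO vehicle and full inhibition = artemisinin control.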 On all read-outs here: nearly all actives have a fitted effect of over 60% in size. The settings on record: P. falciparum in erythrocytes, SYBR Green DNA, 72 h; for activity, negative = inhibition: at 28.7 µM (top of the series). In a few lines: (§1)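 Quantitative HTS: compounds pinned into medium, infected erythrocytes added (0.3% parasitemia, 2.5% hematocrit), 72 h culture at 37 C under 5% CO2. Saponin/Triton lysis with SYBR Green I, overnight RT, then fluorescence read.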

The next assay concerns 3D7. Described as above. The settings on record: P. falciparum in erythrocytes, SYBR Green DNA, 72 h; series mostly up to 28.7 µM. In a few lines: as §1
The subject of another assay is 7G8. The description is as above. The settings on record: P. falciparum in erythrocytes, SYBR Green DNA, 72 h; series mostly up to 28.7 µM. In outline: as §1
In the next assay the test system is AA1029. The description is as above. The settings on record: P. falciparum in erythrocytes, SYBR Green DNA, 72 h; series mostly up to 28.7 µM. In a few lines:
as §1

Another assay relates to AS120. The description is as above. The note with it: P. falciparum in erythrocytes, SYBR Green DNA, 72 h; series mostly up to 28.7 µM. In a few lines:
as §1

The test system of a further assay is ATS189. Described as above. The settings on record: P. falciparum in erythrocytes, SYBR Green DNA, 72 h; series mostly up to 28.7 µM. In outline:
as §1

Assay [2] in a line: qHTS drug screen for cell cycle checkpoint inhibitors in PARPi-resistant BRCA-mutant ovarian cancer cell lines. (AID 1963452; calls by dose curve). The note with it: PEO1/OlaR viability, CellTiter-Glo luminescence, 96 h, stronger effect = lower value. In a few lines: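 PEO1, PEO4 and PEO1/OlaR ovarian cancer cells, 600 per well, exposed 96 h at 37C to a dilution series. Viability read by CellTiter-Glo luminescence, normalized to DMSO and empty wells; activity summarized as Z-AUC.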

The nature of assay [3]: KB-8-5-11 P-gp reporter qHTS against the NCATS DSHEA and TCM libraries (AID 1919977). Further: 0% is about no effect. In a few lines: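 P-gp-overexpressing KB-8-5-11 cells (500/well) were plated in colchicine-free DMEM with 10% FBS, attached ~4 h, then exposed to substance titrations for ~72 h at 37C. Viability was read by CellTiter-Glo luminescence.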
Assay [4] in a line: Quantitative High-Throughput drug screen in 47 multiple myeloma cell lines against the NCATS MIPE library collection: KMS28BM_JCRB cell viability assay (AID 1919874). Further: potency means the concentration at half of the fitted maximal effect; nearly all actives have a fitted effect of over 35% in size. In outline:
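qHTS format: cells plated (500/well), pin-dosed with MIPE 4.0 compounds, kept 48 h at 37 °C. Readout was CellTiter-Glo luminescence, median RLU.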

The nature of assay [5]: qHTS for identification of novel therapeutic agents for treatment of microphthalmiaassociated transcription factor (MiT) renal cell carcinoma (RCC) (AID 1963991; calls by dose curve; further: potency means the concentration at half of the fitted maximal effect). The settings on record: CellTiter-Glo, 48 h; for z-score: stronger effect = lower value. In a few lines:
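Curves over 11 concentrations were fitted to CellTiter-Glo luminescence, scaled between empty wells (0%) and DMSO (100%) viability. Cells were UOK109, UOK124 and UOK145 TFE3-fusion RCC lines at 500/well, exposed 48 hours at 37 C.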

[6] abbreviates: measured here: PEO1 parental Z-AUC.

Molecules are shown by their SMILES. Results filed as inconclusive are left out. The source made the active and inactive calls. Unless noted, the call rests on the fitted dose curve; in most records, active means well fitted curve in the direction sought with a large enough effect; inconclusive means small, poorly fitted or top-dose-only effect, or another doubt; inactive means no such curve, though single readings can be large; an effect the other way counts as inactive or inconclusive.

Consider `O=C1NCN(c2ccccc2)C12CCN(CC1COc3ccccc3O1)CC2` (stereo not drawn), for which the activity, negative = inhibition in [1] (parasite line A) is -17.5% (inactive); in assay [1] (parasite line B) it was 5.67% (inactive). For the same compound, the Potency result with 3D7, in the assay with AA1029, in the assay on AS120 and in the assay on ATS189 was “inactive” throughout. In the assay on 7G8, the Potency is 12.6 µM (active).
Take `Clc1ccc(COC(Cn2ccnc2)c2ccc(Cl)cc2Cl)cc1` (stereo not drawn): the Potency in [1] (parasite line A) is 3.55 µM (active); in [1] (parasite line B), 2.51 µM (active); with 3D7 it was 3.16 µM (active); in the assay with 7G8, 0.398 µM (active); in the assay with AA1029, 4.47 µM (active); with AS120 it was 1 µM (active). Also, the Potency in the assay with ATS189 was 3.16 µM (active).
Regarding `NP(N)(=O)NC(=O)c1ccc(F)cc1`, the activity, negative = inhibition in assay [1] (parasite line A) is -1.33% (inactive); in assay [1] (parasite line B) it was 3.8% (inactive). The Potency entry in the assay on 3D7, in the assay with 7G8, in the assay on AA1029, in the assay with AS120 and with ATS189 was “inactive” each time.
Turning to `C=C1C[C@@H]2[C@H](CC[C@]3(C)C(=O)CC[C@@H]23)[C@@]2(C)C=CC(=O)C=C12`, the Z-AUC is 1.28 (inactive) in [2], 0.968 in assay [2] (setting [6]) and 1.01 in [2] (measured here: PEO4 Z-AUC).
For `O=C(NC(O)C(Cl)(Cl)Cl)NC(O)C(Cl)(Cl)Cl` (stereo not drawn), the activity, negative = inhibition is -1.71% (inactive) in assay [1] (parasite line A) and 6.79% (inactive) in [1] (parasite line B). The Potency entry with 3D7, in the assay with 7G8, in the assay with AA1029, in the assay with AS120 and in the assay on ATS189 was “inactive” each time.
Turning to `CCOP(=S)(OCC)Oc1cc(C)nc(C(C)C)n1`, the activity, negative = inhibition in assay [1] (parasite line A) was 5.69% (inactive); in assay [1] (parasite line B), 9.55% (inactive). In addition, the Potency result in the assay with 3D7, in the assay on 7G8, in the assay on AA1029, in the assay on AS120 and with ATS189 was “inactive” each time.
As to `O=c1c(O)c(-c2ccc(O)c(O)c2)oc2cc(O)cc(O)c12`, the call in assay [3] was inactive.
On to `N[C@@H]1C[C@H]1c1ccccc1`, for which the Z-AUC was 0.628 (inactive) in [2], 1.13 in assay [2] (setting [6]) and 0.895 in assay [2] (measured here: PEO4 Z-AUC).
For the compound `NN=C(N)N`, the Z-AUC in assay [2] is 0.673 (inactive); in assay [2] (setting [6]), 0.529; in assay [2] (measured here: PEO4 Z-AUC), 0.584. Besides, the activity, negative = inhibition in assay [1] (parasite line A) was -1.43% (inactive); in [1] (parasite line B), 11.2% (inactive). For the same compound, the Potency result in the assay on 3D7, in the assay on 7G8, with AA1029, with AS120 and in the assay with ATS189 was “inactive” throughout.
Turning to `Cc1cccc(C)c1NC1=NCCCS1`, the activity, negative = inhibition was -16.9% (inactive) in [1] (parasite line A) and -6.65% (inactive) in assay [1] (parasite line B). Also, in the assay on 3D7, the Potency entry was “inactive”. The Potency in the assay on 7G8 is 11.2 µM (active).
Take `CC(=O)Nc1cc([As](=O)(O)O)ccc1O`: the activity, negative = inhibition in assay [1] (parasite line A) was -21% (inactive); in assay [1] (parasite line B) it was -0.406% (inactive). The Potency result in the assay with 3D7, with 7G8, in the assay on AA1029, in the assay with AS120 and with ATS189 was “inactive” throughout.
`Oc1ccccc1-c1ccccc1`: the activity, negative = inhibition is -2.25% (inactive) in assay [1] (parasite line A) and -2.09% (inactive) in [1] (parasite line B). In addition, the Potency entry with 3D7, in the assay with 7G8, in the assay with AA1029, in the assay with AS120 and with ATS189 was “inactive” in each case.
Turning to `C[C@@H]1O[C@@H](O[C@H]2C[C@@H](O)[C@]3(CO)[C@H]4[C@H](O)C[C@]5(C)[C@@H](C6=CC(=O)OC6)CC[C@]5(O)[C@@H]4CC[C@]3(O)C2)[C@H](O)[C@H](O)[C@H]1O`, the Potency in [4] was 0.0209 µM (active); in assay [5] (TFE3-RCC UOK109 viability), 0.0166 µM (active). Moreover, the Z-AUC in [2] was -1.08 (inactive); in [2] (setting [6]) it was -2.2; in assay [2] (measured here: PEO4 Z-AUC), -1.63. Besides, the z-score in assay [5] (TFE3-RCC UOK109 viability, measured here: UOK109 Z-AUC) was -3.9; in assay [5] (TFE3-RCC viability, measured here: UOK124 Z-AUC), -2.36; in assay [5] (TFE3-RCC viability, measured here: UOK145 Z-AUC) it was -3.38.

Source of the values: PubChem BioAssay (NCATS).
